Compound activity: PubChem BioAssay, National Center for Advancing Translational Sciences (NCATS)
In the library only some 5.8% were active in any assay of this set; here they are far more common.
uPA generation: blocks generation of uPA at the cell surface; AID 540303; Potency, µM (doses to about 38.3 µM), actives largely listed as inhibitors; hit rate 0.31% among 330,000; cell surface uPA generation assay, qHTS; active = well fitted inhibition curve with a large enough effect; inconclusive = small, poorly fitted or top-dose-only effect; inactive = no such curve, though single readings can be large or run the other way; tested in mouse RAW 264.7 cells; note: nearly all actives have a fitted effect of over 55% in size
TRPV1 agonist: agonists of human vanilloid receptor 1 (TRPV1); TRPV1-expressing cells, Fluo-8 calcium influx, agonist mode; hit rate 0.19% among 320,000; Q8NER1; activation, % at 8.33 µM; in the data active = activation above about 80%; inconclusive = between about 30% and that limit
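Fluo-8 calcium influx in TRPV1-expressing cells, kinetic read (ex 480/em 520 nm). Compound added and read 3 min for agonist activity, followed by capsaicin at EC20 final and 2 min further read for enhancement.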
VP16 counter: Gal4-VP16 reporter inhibition counter-screen. Drosophila S2 Gal4-VP16 UAS-luciferase, luminescence, 20 h. Potency, µM (titrated, usually from 53.6 µM), actives largely listed as inhibitors. hit rate 3.5% among 310,000. AID 2546;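 note: Gal4-VP16 expression switched on by copper sulfate through the metallothionein promoter; nearly all actives have a fitted effect of over 50% in size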
TRPV1 potentiator: potentiators of human vanilloid receptor 1 (TRPV1). hit rate 0.02% among 320,000. potentiation, % at 8.33 µM. TRPV1-expressing cells, Fluo-8 calcium influx, capsaicin EC20 potentiation. AID 540277; in the data active = potentiation above about 80%; inconclusive = between about 30% and that limit
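Fluo-8 calcium influx in TRPV1-expressing cells, kinetic read (ex 480/em 520 nm). Compound added and read 3 min for agonist activity, followed by capsaicin at EC20 final and 2 min further read for enhancement.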
RORg inh: blocks mouse ROR gamma transcriptional activity. P51450. Drosophila S2 Gal4-RORgamma UAS-luciferase reporter, 20 h. Potency, µM (doses to about 53.6 µM), actives largely listed as inhibitors. hit rate 5.4% among 310,000; note: nearly all actives have a fitted effect of over 60% in size
Target sequence (P51450 whole entry, looked up, the tested form may be a part): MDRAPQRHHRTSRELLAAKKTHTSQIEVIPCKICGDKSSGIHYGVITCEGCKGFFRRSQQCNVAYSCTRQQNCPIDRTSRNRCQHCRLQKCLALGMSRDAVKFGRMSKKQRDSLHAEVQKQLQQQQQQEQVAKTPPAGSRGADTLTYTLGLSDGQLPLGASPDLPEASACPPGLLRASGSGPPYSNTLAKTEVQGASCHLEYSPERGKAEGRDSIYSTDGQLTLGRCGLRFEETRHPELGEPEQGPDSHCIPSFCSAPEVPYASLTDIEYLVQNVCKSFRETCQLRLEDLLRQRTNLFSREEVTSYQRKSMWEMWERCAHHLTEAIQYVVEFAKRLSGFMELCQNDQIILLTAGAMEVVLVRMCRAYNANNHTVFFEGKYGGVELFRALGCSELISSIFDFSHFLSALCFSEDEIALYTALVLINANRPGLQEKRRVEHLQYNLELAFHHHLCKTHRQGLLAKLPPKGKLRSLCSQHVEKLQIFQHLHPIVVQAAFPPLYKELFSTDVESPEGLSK
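Stable Schneider cell line, Gal4 DNA-binding domain fused to ROR gamma, UAS-luciferase. Cmpd 1 hr RT → CuSO4 700 uM final → 20 hr RT → luciferase reagent 10 min → luminescence.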
A number is an active result; - = inactive; ? = inconclusive; . = no result given; [ ] = another dose, or the depositor's remark. Unless noted, calls come from the whole dose curve; as a rule, active = well fitted curve in the direction sought with a large enough effect; inconclusive = small, poorly fitted or top-dose-only effect, or another doubt; inactive = no such curve, though single readings can be large; an effect the other way counts as inactive or inconclusive.

SMILES	uPA generation	TRPV1 agonist	VP16 counter	TRPV1 potentiator	RORg inh
C=CCOC(=O)C(C(C)=O)C(NC(=O)OC)c1cccc(C(F)(F)F)c1 (stereo unspecified)	.	.	-[10 µM]	.	-[10 µM]
C/C(Cn1nnc([N+](=O)[O-])n1)=N\NC(=O)c1ccc(O)cc1	?	?	7.9µM	-	2.8µM
CCOC(=O)c1cnc(-n2nc(C)cc2C)nc1N(CC)CC	.	-	4.5µM	?	1µM
Cn1c(=O)c2c(nc(N/N=C/c3ccc(OC(=O)c4ccco4)cc3)n2Cc2ccc(F)cc2)n(C)c1=O	-	-	18µM	-	-
CC(NC(=S)NC1CCC(C(C)(C)C)CC1)c1ccccc1 (stereo unspecified)	-	?	2.82µM	-	1.58µM
CC(C)c1cccc2c([Si](C)(C)C)c3c(nc12)-c1cccc(=O)n1C3	.	.	-	.	-
O=C(NC(=O)c1ccccc1O)c1ccc(C(F)(F)F)cc1	-	-	8.9µM	-	?
CC(C)n1c(/C=C/c2ccccc2)nc2ccccc21	-	?	16µM	-	13µM
N#Cc1c(Cl)nsc1NC(=O)c1ccccc1	?	-	3.98µM	-	8.91µM
COc1ccc(CNC(=S)NC2CCCC2)cc1	-	?	7.94µM	-	8.91µM
Cn1cnnc1SCC(=O)Nc1sc2c(c1C(N)=O)CCC2	-	-	-	-	-
C=C1CCN(C(C)C(=O)OCc2cccc(C)c2)S(=O)(=O)c2ccccc21 (stereo unspecified)	.	.	-	.	-
O=Cc1ccc(O)c2ncccc12	-	-	0.562µM	-	1µM
O=C(CCc1nnc2ccc(N3CCC4(CC3)OCCO4)nn12)NCc1ccccc1Cl	-	-	-	-	-
COC(=O)C1=NN(C(C)(C)CC(C)=O)C2C(=O)N(C3CCCCC3)C(=O)C12 (stereo unspecified)	-	-	-	-	-
COc1ccc2c(c1)-c1nc(/N=C/c3c(O)ccc4ccccc34)sc1CC2	-	-	?	-	16µM
Cc1ccccc1C1N(c2nccs2)C(=O)C2CCCN21 (stereo unspecified)	-	-	?	-	?
CC(=O)Oc1c(-c2ccc(Br)o2)oc2ccccc2c1=O	-	-	7.1µM	-	7.1µM
C/C(=N\O)C(=O)NCc1ccccn1	-	-	.	-	-[0.365 µM]
CCCCn1c(SCC(=O)Nc2cccc(OC)c2)nc2ccc(N3CCOCC3)cc2c1=O	-	-	13µM	-	5µM
COc1ccc(N(CC(=O)N2CCC(C(N)=O)CC2)S(=O)(=O)c2ccccc2)cc1	-	-	-	-	-
O=C(NNC(=O)c1cc(Cl)ccc1[N+](=O)[O-])c1csc(N2CCOCC2)n1	-	-	.	-	.
S=C(NC1CCCCC1)N1CCc2[nH]c3ccccc3c2C1	-	-	-	-	-
CCOc1ccccc1NC(=S)N1CCN(c2nc(-c3cccc(OC)c3)cs2)CC1	-	-	7.9µM	-	4µM
CCCCn1c(NC(=S)Nc2ccccc2)nc2ccccc21	-	-	1.4µM	-	1µM
SMILES	uPA generation	TRPV1 agonist	VP16 counter	TRPV1 potentiator	RORg inh
Cc1cnn(-c2cc(N/N=C/c3ccccc3)ncn2)c1	.	-	-	-	-
Cc1ccc(Cn2ccc(=O)c(Cc3c(Cl)cccc3Cl)c2C)cc1	-	-	-	-	-
COc1cccc(CNC(=S)Nc2cc(OC)ccc2OC)c1	-	?	?	-	13µM
CCc1nc(N2CCN(Cc3ccc4c(c3)OCO4)CC2)c2oc3ccccc3c2n1	-	?	-	-	13µM
COC(=O)[C@@H](NC(=O)c1ccc2c(c1)S(=O)(=O)c1ccccc1C2=O)C(C)C	-	-	-	-	-
O=C(Nc1ccccc1-c1ccccc1)C(c1ccccc1)c1ccccc1	-	-	-	-	-
NC(=S)n1[nH]c(-c2ccc([N+](=O)[O-])cc2)c(N=Nc2cccc([N+](=O)[O-])c2)c1=O	-	-	2.51µM	-	0.631µM
COc1ccc(CNc2ncnc3ccc(-c4ccc(C(=O)N(C)C)cc4)cc23)c(OC)c1	.	.	-	.	-
Cc1ccccc1C(=O)NC(=S)Nc1ccc(S(=O)(=O)N2CCN(C)CC2)cc1	-	-	?	-	-
O=C(NNC(=O)c1ccco1)c1ccccc1	-	-	-	-	-
Cc1ccc(NC(=O)c2ccc(C)cc2)cc1	2.8µM	81	.	-	.
CC(C)CC1=NN(C(=O)c2ccncc2)C(O)(C(F)(F)F)C1 (stereo unspecified)	-	-	?	-	-
